# Assay results: the supplement of paper PMC10849652
# The full data set covers some 8,800 targets. This sample favours those with a hit. About 0.5% of all pairs of compound and target were hits. A number with no mark means an inactive call.
# Tests used:
# Experiment in all cases: log2 fold change, soluble protein after heating vs DMSO (PISA); higher = thermal stabilisation; K562 lysate, 10 uM; active = over 0.2 and 3.5 SD of the protein, either way, in both replicates (recomputed)
# [1] = compound: NCC(=O)Nc1ccc(-n2nc(C(F)(F)F)cc2-c2ccc3c(ccc4ccccc43)c2)cc1
# Outline: (§1)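 Values give the log-two fold change in thermal stability against solvent controls, from duplicates. Crude K562 extract at 1 mg/mL protein, made by dounce homogenisation in PBS pH 7.4 with 1 mM MgCl2, was treated with 10 μM compound for 30 min. After 3 min heating across 48°C-58°C, aliquots were pooled, adjusted to 0.5% NP-40 at 4°C and centrifuged at 21,000xg for 90 min. The supernatant was measured by TMTpro 16plex LC-MS/MS with channel sums equalised.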
# vorinostat = compound: O=C(CCCCCCC(=O)Nc1ccccc1)NO [vorinostat]
# Outline: as §1
# silmitasertib = compound: O=C(O)c1ccc2c(c1)nc(Nc1cccc(Cl)c1)c1ccncc12 [silmitasertib]
# Outline: as §1
# entospletinib = compound: c1cn2cc(-c3ccc4cn[nH]c4c3)nc(Nc3ccc(N4CCOCC4)cc3)c2n1 [entospletinib]
# Outline: as §1
# [2] = compound: O=C1NC(=O)C(c2cnc3ccccn23)=C1c1cn2c3c(cc(F)cc13)CN(C(=O)N1CCCCC1)CC2
# Outline: as §1
# Chain of UniProt Q9P1F3 (Q9P1F3 whole entry, looked up): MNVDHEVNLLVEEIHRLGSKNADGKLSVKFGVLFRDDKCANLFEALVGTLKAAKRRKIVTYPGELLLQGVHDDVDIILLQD
# Chain of UniProt Q9BXX2 (Q9BXX2 whole entry, looked up): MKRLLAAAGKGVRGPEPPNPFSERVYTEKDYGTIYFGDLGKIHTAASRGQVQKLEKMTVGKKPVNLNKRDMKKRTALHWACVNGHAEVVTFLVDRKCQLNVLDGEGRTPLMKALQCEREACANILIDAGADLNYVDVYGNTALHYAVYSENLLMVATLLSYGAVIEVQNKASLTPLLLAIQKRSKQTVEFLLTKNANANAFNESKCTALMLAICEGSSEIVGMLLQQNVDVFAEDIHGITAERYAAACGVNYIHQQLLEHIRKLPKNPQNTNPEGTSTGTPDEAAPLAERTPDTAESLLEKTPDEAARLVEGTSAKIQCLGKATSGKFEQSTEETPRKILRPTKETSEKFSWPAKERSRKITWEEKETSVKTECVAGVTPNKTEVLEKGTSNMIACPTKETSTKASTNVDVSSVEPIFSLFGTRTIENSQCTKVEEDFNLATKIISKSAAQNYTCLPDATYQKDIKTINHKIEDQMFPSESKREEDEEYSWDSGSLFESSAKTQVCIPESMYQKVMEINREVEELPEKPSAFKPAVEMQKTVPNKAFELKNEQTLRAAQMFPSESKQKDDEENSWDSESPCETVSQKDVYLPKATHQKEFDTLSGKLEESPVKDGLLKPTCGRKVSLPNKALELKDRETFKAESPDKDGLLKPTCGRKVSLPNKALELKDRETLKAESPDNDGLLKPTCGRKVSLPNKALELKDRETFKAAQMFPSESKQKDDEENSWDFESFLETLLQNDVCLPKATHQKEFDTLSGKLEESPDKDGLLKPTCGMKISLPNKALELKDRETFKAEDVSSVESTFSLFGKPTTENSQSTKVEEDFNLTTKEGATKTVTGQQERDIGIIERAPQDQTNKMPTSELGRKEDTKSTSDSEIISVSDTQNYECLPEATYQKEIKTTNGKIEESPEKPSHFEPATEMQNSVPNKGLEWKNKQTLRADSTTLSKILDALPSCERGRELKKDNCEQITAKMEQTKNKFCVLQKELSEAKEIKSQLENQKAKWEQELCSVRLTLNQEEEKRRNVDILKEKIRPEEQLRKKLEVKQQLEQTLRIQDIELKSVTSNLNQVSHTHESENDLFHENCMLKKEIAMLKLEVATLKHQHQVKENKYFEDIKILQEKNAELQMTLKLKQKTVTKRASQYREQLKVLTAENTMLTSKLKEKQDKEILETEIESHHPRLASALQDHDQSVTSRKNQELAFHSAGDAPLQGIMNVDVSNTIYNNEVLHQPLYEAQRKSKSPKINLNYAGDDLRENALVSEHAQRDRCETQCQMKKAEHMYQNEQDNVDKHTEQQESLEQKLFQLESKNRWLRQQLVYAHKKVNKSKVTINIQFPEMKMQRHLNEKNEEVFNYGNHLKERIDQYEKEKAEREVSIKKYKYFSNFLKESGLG
# Chain of UniProt Q9BQI0 (Q9BQI0 whole entry, looked up): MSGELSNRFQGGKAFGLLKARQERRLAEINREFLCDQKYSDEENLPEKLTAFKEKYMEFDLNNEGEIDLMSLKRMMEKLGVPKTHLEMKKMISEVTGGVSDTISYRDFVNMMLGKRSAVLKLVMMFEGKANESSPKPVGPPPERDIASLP
# Chain of UniProt P16219 (P16219 whole entry, looked up): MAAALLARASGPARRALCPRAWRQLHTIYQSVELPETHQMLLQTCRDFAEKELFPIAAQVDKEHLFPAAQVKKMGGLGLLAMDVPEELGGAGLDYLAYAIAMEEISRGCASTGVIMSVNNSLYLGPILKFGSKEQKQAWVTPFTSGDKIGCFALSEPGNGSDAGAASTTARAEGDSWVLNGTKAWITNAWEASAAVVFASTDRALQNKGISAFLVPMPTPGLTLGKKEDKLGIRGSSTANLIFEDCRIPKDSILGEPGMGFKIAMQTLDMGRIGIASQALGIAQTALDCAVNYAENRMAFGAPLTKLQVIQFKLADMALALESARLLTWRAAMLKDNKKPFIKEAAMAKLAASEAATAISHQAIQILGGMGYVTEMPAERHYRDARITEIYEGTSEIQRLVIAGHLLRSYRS
# Chain of UniProt Q13686 (Q13686 whole entry, looked up): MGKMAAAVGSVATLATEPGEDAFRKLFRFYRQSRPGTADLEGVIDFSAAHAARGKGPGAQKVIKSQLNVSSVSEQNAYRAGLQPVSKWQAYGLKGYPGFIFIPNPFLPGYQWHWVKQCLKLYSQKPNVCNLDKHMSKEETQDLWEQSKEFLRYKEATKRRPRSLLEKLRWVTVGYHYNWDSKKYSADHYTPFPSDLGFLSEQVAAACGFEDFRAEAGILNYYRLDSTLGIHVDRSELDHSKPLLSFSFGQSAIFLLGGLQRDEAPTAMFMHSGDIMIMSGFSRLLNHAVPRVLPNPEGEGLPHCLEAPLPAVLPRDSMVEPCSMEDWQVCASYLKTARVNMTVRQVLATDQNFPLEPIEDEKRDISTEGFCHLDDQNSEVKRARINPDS
# Chain of UniProt Q9BT30 (Q9BT30 whole entry, looked up): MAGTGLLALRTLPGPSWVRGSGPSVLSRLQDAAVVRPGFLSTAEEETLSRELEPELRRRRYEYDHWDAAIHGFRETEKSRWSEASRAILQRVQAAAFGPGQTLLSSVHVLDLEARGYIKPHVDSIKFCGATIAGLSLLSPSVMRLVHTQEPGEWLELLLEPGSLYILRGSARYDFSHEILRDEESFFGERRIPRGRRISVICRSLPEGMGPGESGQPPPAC
# Chain of UniProt Q9Y6B7 (Q9Y6B7 whole entry, looked up): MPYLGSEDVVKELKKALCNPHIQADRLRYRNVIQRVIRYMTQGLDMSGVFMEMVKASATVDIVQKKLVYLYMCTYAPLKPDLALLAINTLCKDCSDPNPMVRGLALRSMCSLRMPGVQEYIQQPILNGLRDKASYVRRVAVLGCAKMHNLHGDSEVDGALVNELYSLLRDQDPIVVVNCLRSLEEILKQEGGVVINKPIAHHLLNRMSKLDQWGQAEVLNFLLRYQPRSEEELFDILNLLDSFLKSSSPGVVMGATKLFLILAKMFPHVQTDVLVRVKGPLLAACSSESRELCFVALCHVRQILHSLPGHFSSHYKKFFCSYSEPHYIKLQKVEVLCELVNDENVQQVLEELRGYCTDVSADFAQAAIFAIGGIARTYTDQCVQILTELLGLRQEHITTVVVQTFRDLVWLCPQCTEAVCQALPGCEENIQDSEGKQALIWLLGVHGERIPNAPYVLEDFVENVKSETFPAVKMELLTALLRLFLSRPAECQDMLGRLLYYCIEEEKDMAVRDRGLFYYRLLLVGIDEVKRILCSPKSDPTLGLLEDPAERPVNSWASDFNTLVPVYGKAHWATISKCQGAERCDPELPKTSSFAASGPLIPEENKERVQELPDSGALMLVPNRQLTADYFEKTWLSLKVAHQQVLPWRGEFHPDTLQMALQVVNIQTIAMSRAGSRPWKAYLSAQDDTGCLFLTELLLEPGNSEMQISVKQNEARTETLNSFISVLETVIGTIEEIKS
# Chain of UniProt Q8IZP0 (Q8IZP0 whole entry, looked up): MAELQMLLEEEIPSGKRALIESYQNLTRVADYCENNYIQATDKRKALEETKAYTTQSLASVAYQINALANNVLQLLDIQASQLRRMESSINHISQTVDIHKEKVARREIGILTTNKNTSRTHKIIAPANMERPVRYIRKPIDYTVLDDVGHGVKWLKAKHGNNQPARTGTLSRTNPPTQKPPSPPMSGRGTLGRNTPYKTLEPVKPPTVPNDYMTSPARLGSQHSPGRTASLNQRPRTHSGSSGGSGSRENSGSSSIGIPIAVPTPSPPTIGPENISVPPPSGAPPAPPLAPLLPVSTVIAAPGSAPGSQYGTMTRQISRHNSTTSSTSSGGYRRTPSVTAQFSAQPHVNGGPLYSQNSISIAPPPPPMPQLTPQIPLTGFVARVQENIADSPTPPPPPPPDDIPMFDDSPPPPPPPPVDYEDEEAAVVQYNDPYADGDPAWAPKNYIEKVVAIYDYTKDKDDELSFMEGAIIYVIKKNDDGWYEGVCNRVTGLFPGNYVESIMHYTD
Target,log2 fold change [1],log2 fold change (vorinostat),log2 fold change (silmitasertib),log2 fold change (entospletinib),log2 fold change [2]
ANKRD30B (UniProt Q9BXX2),0.228,0.147,0.047,0.025,
ABRACL (UniProt Q9P1F3),,-0.845 (active),0.111,,0.088
ABI1 isoform 6 (UniProt Q8IZP0),,,,-0.115,
ALKBH7 (UniProt Q9BT30),,1.23 (active),-0.031,0.151,0.079
ALKBH1 (UniProt Q13686),-0.089,-0.284 (active),0.135,-0.052,
AIF1L (UniProt Q9BQI0),,-0.048,0.083,0.116,0.022
AP4B1 (UniProt Q9Y6B7),0.08,-0.286 (active),0.037,0.022,-0.051
ACADS (UniProt P16219),-0.005,0.217,-0.089,-0.021,0.017
ANXA2 (UniProt H0YL33),,-0.153,0.16,,0.042
